# Source: PubChem
# Mtb betalactam: beta-lactam sensitization of Mtb H37Rv; M. tuberculosis H37Rv growth with meropenem, percent inhibition; inhibition, % at 25 µM; actives 0.27% (n = 330,000); call rule not given here;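 also: growth measured after seven days incubation then overnight dye step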
# MazEF act: MazEF (E. coli) toxin RNase activation. P0AE70. FAM/BHQ RNA-DNA oligo cleavage fluorescence, 5 h. activation, % at 20 µM. actives 0.32% (n = 350,000). AID 504720; in the data active = activation above about 50%
# Target sequence (P0AE70 whole entry, looked up): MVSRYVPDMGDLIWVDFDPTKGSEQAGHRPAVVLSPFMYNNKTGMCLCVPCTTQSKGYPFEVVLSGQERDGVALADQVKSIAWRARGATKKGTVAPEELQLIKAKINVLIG
# CCHF vOTU inh-1: CCHFV vOTU protease inhibition; Pep-AMC fluorescence; inhibition, % at 11.5 µM; actives 0.55% (n = 370,000)
# GDH-TPI counter: GDH-TPI coupled enzyme inhibition counter-screen | AID 588335 | actives 1.2% (n = 360,000) | GDH-TPI coupled enzyme counterscreen, NADH absorbance | inhibition, % at 4.8 µM
# FBA Mtb inh: Mtb fructose-bisphosphate aldolase inhibition. P9WQA3. purified M. tuberculosis FBA, fluorescence read-out. inhibition, % at 1 µM. actives 2.3% (n = 360,000); in the data active = inhibition above about 27%
# Target sequence (P9WQA3 whole entry, looked up): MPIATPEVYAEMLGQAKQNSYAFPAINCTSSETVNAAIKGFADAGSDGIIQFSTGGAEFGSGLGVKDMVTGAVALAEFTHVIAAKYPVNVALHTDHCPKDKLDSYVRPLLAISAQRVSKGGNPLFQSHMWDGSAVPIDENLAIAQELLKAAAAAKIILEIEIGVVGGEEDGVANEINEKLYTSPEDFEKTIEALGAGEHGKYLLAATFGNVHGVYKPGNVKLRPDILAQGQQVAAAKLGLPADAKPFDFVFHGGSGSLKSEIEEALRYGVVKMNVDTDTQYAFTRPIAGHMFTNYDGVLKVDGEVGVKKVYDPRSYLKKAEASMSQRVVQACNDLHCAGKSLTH
# CCHF vOTU inh-2: CCHFV vOTU protease inhibition, confirmation | AID 686976 | actives 17% (n = 1,900) | shares compounds with CCHF vOTU inh-1 | Recombinant CCHFV vOTU, Pep-AMC fluorescence | inhibition, % at 11.5 µM
# A number is an active result; 0 = inactive; - = no result given. Only some compounds are listed: those with a hit (about 4% of all), similar ones and a draw of the others. Rule as the data show it, unless noted: active = inhibition above about 30%; inactive = the rest.
SMILES,Mtb betalactam,MazEF act,CCHF vOTU inh-1,GDH-TPI counter,FBA Mtb inh,CCHF vOTU inh-2
CC1CC(C)CN(C(=O)C2CCN(c3cncnc3)CC2)C1 (stereo not given),-,-,0,-,-,-
CCC(C)N(C(=O)Cn1nc(Cc2ccncc2)c2ccccc2c1=O)C(C)CC (stereo not given),-,-,0,-,-,-
CCCC1CCC(=NNS(=O)(=O)c2ccc(C)c([N+](=O)[O-])c2)CC1 (stereo not given),0,0,0,0,0,-
S=c1[nH]nc(C2CCCCC2)n1/N=C/C=C/c1ccccc1,0,0,32.2,0,0,0
CNC(=O)c1cc2cc(OC)ccc2n1CCN(Cc1ccccc1)Cc1ccccc1,0,0,0,0,0,-
CCOC(=O)c1c2c(n(Cc3ccccc3)c1C)C(=O)C(=O)c1ccccc1-2,-,0,102,0,0,102
CN(C)c1ccc(/C=C(\C#N)c2ccccc2)cc1,-,0,-,0,0,-
Cc1ccccc1NC1=C/C(=N\S(=O)(=O)c2cccs2)c2ccccc2C1=O,0,0,101,0,0,98
O[C@H](COc1cccc(F)c1)CN1CCC(C(O)(c2ccccc2)c2ccccc2)CC1,-,-,0,-,-,-
O=C(Nc1nc2ncccn2c1-c1ccccc1)c1ccccc1,-,-,0,-,-,-
COCCNC(=O)/C(C#N)=c1\s/c(=C\c2ccccc2OC(F)F)c(=O)n1Cc1ccccc1,0,-,-,-,-,-
COc1ccc(-c2nnc3n2N=C(c2cccc([N+](=O)[O-])c2)CS3)cc1,-,-,0,-,-,-
O=C(NN=Cc1ccccc1C(F)(F)F)c1cc(-c2ccc(Cl)cc2)n[nH]1,-,-,0,-,-,-
O=C(COC(=O)c1cc2ccccc2cc1O)Nc1ccccc1F,0,0,31,0,0,0
C=CCN1[C@H](C#N)[C@@H](c2ccc(C#Cc3cccc(OC)c3)cc2)[C@H]1CO,-,-,0,-,-,-
Cc1ccc(C)c(-c2cc(C(=O)NNC(=S)NCC(C)C)c3ccccc3n2)c1,0,0,34,0,0,0
CC(C)[C@H](CO)Nc1nc(Nc2ccc(Cl)c(C(=O)O)c2)c2ncn(C(C)C)c2n1,0,0,0,0,0,-
COC(=O)[C@]12C[C@H](CC(=O)NCc3cccc4ccccc34)C(=O)N(Cc3ccc(Cl)cc3Cl)C1=C[C@H](C(C)C)O[C@@H]2C1CC1,-,-,0,-,-,-
Cc1ccccc1N=Nc1c(N)n[nH]c1N,0,0,0,0,0,-
CCCCCCCCN1C(=O)[C@H](CC(=O)N2CCN(C(=O)C3CC3)CC2)C[C@@]2(C(=O)OC)CC(C)(C)CC=C12,-,-,30.6,-,-,0
O=[N+]([O-])c1cc(O)c2ncccc2c1,0,0,35,-,-,52
NS(=O)(=O)c1ccc(N2CCN(C(=O)c3ccco3)CC2)nc1,0,0,0,0,0,-
Cc1coc2cc3oc(=O)c(Cc4ccccc4)c(C)c3cc12,0,0,0,0,0,-
O=C1C(NS(=O)(=O)c2ccc(Br)cc2)=C(N2CCCCC2)C(=O)c2ccccc21,0,0,32.5,0,0,0
CC1CCCCN1CCNC(=O)c1cc2c(-c3ccccc3F)nn(C)c2s1 (stereo not given),0,0,0,0,0,-
SMILES,Mtb betalactam,MazEF act,CCHF vOTU inh-1,GDH-TPI counter,FBA Mtb inh,CCHF vOTU inh-2
COc1ccc(Nc2nc(-c3ccccc3O)nc3ccccc23)cc1,0,0,0,0,0,-
CN(C)c1ccc(/C=C(/C#N)C(=O)NCc2ccccc2)o1,0,0,32,0,0,0
CCOC(=O)c1ccc(NC(=O)Cn2nnc(-c3ccccc3C)n2)cc1,0,0,0,0,0,-
C[C@@H]1CN(c2ccc(N3CCN(C(=O)OC(C)(C)C)C[C@H]3C)cc2C#N)C[C@H](C)O1,-,-,0,-,-,-
CC(=O)N1CCCN(S(=O)(=O)c2ccc3c(c2)c(=O)n(C)c(=O)n3C)CC1,-,-,0,-,-,-
Cc1ccccc1S(=O)(=O)N1CCCc2nc(C)c(C)cc21,-,-,0,-,-,-
CCOC(=O)/C=C(\C)Sc1cc(O)c2ccccc2c1O,-,0,111.3,0,0,98.0
Cc1nc2c(C(=O)NCCC(C)C)c[nH]n2c(=O)c1Cc1ccccc1F,0,0,41,0,0,0
CC(C)C[C@@H](CN1CCC[C@@H]1CN1C(=S)NC[C@@H]1Cc1ccc(O)cc1)N1C[C@H](Cc2ccc(O)cc2)N(CC2CCCCCC2)C1=S,-,-,32,-,0,0
CCCCn1c(-c2csc3ccccc23)n[nH]c1=S,0,0,0,0,0,-
CCOC(=O)c1cc2c(ccn2C)n1Cc1ccccc1C,0,0,31,0,0,43
CCOC(=O)/C=C(\C)Sc1cc(=O)oc2ccccc12,0,0,0,0,0,-
CN(C)C(CNC(=O)c1ccc(NS(=O)(=O)c2ccc3[nH]c(=O)[nH]c3c2)cc1)c1ccccc1 (stereo not given),0,0,31,0,0,0
CCOC(=O)N1CCN(C(=O)c2cc3cc(OC)c(OC)cc3[nH]2)CC1,0,0,0,0,0,-
CC(C)C(C#CC1CC1)NCc1ccc2c(c1)OCO2 (stereo not given),-,-,0,-,-,-
CC(=O)Nc1ccc(NC2=C/C(=N/S(=O)(=O)c3cccs3)c3ccccc3C2=O)cc1,0,0,110,0,0,97
O=C(CCc1ccccc1)N[C@H]1[C@@H](OC(=O)c2cccnc2)CCC[C@@]12C(=O)N(Cc1ccccc1)c1ccccc12,-,-,0,-,-,-
C[n+]1c(-c2ccccc2)cc2c(=Cc3ccc([N+](=O)[O-])cc3)c3ccccc3n21,-,0,93,0,0,57
Cc1ccc(NC(=O)c2ccccc2NS(=O)(=O)c2ccc(Cl)s2)cc1S(=O)(=O)N1CCOCC1,0,0,31,0,0,0
Clc1cccc(Cc2c(C3CCCCC3)nc3ccc(Cl)cn23)c1,-,-,0,-,0,-
O=c1cc(-c2ccccc2)nc2cc(-c3ccc(Br)cc3)[nH]n12,0,0,0,0,0,-
CC(=O)NC(c1cccc(F)c1)c1nc(-c2cc(F)cc(Cl)c2)cs1 (stereo not given),-,-,36.3,0,0,0
CCCCNC(=O)C[C@H]1C[C@@]2(C(=O)OC)C(=C[C@H](C(C)(C)C)O[C@@H]2C)N(CCc2ccc(OC)c(OC)c2)C1=O,-,-,0,-,-,-
Cc1oc2c(c1C(=O)N1CCC(C)CC1)C(=O)c1ccccc1C2=O,0,0,32,-,-,0
CCOC(=O)C1CCN(C(=O)c2c(C)oc3c2C(=O)c2ccccc2C3=O)CC1,0,0,61,0,0,46
CN1CCN(c2ccc([N+](=O)[O-])c3no[n+]([O-])c23)CC1,0,0,35,0,0,0
Cc1ccc(F)c(S(=O)(=O)NC(=O)C2(C)CCN2C(=O)C2(c3ccc(Cl)cc3)CC2)c1 (stereo not given),-,-,30,0,0,0
Cc1cc(OCC(=O)NNC(=S)NC(=O)c2ccc(Br)o2)ccc1Cl,0,0,35.8,0,0,0
CCN(CC(=O)NCc1cccs1)C(=O)CCCOc1ccc(C(C)(C)C)cc1,0,0,30.7,0,0,0
